# Data published in ChEMBL document CHEMBL4513216, “Probing the Open Global Health Chemical Diversity Library for Multistage-Active Starting Points for Next-Generation Antimalarials” (ACS Infect Dis, 2020).
# Out of some 65,000 compounds screened, about 2,100 (3.2%) showed an effect of 50% or more. The median lay at about -52%. For the sample, strong results were picked, then their nearest neighbours and some compounds at random.
# System: Plasmodium falciparum
# Test: Screen against P. falciparum Asexual Blood Stage (ABS), at 5uM
# Format: functional, Dd2
# Conditions: tested at 5 uM
row,SMILES,INHIBITION [%]
1,CN(C)S(=O)(=O)N1CC[C@]2(O)CCN(Cc3cccc(C#N)c3)C[C@@H]2C1,-58.1
2,Cc1ccc(N2CC[C@H]3O[C@@H](C(=O)N4CCCO4)CC[C@H]32)nn1,-24.1
3,Cc1cc(C(=O)N2CC[C@@]3(O)CCN(S(C)(=O)=O)C[C@H]3C2)c(C)n1C,-156
4,CN(C)C(CNCc1nc(-c2ccsc2)no1)c1cccc(F)c1 (configuration not stated),-31.3
5,Cc1ccc(NC2CCN(C(=O)c3ccc(F)cc3Cl)CC2)nn1,-116
6,CCNC(=O)[C@@H]1C[C@H](N)CN1Cc1ccc(Sc2ccc(C)cc2)o1,64.6
7,CC(C)(CNC1CCCN(Cc2ccccn2)C1)CN1CCOCC1 (configuration not stated),-82.2
8,CN1CCCN(c2nccc(-c3cc(C(=O)O)ccn3)n2)CC1,-113
9,OC1CCN(c2ccnc(NCCN3CCc4ccccc4C3)n2)C1 (configuration not stated),-46.6
10,Cc1nc(CN2CCC3(CC2)CC(=O)N(C)c2ccccc23)cs1,-87.3
11,Cc1ccc(OCC(O)CN2CCC(Cn3cc(C)cn3)CC2)cc1 (configuration not stated),-93.6
12,Cc1cc(CN(C)Cc2ccccc2N2CCCCC2)n[nH]1,67.5
13,Cc1cccc(CN2C(=O)CC[C@@H]3[C@H]2CCN3Cc2ccc(F)cc2)n1,-111
14,O=C(C1CCCN(Cc2ccccc2)C1)N1CCc2sccc2C1 (configuration not stated),12.7
15,Cc1cc(C(=O)NCc2ccc(N3CCN(C)CC3)nc2)c(C)s1,-56.2
16,CNc1cc(C)nc(N2C[C@@H](C(=O)O)[C@H](C3CC3)C2)n1,-75.5
17,CC(C)NC(=O)CN1CCC(c2cccc(F)c2)C1 (configuration not stated),54.9
18,CCOC(=O)[C@H]1[C@@H](O)C(=O)N(C)C12CCN(C(=O)CC1CCCC1)CC2,-1.62
19,COCCN1CCN(Cc2cccc(C(=O)N(C)C)c2)CC1,7.48
20,Cc1cccc(OCCNC(=O)CN2CCCC2c2noc(C)n2)c1 (configuration not stated),31.6
21,Cc1nc2cc(C3CCN(Cc4ccccc4F)C3)nn2c(O)c1C (configuration not stated),50.3
22,CN(C)S(=O)(=O)N(C)C(c1cccc(F)c1)c1ccccn1 (configuration not stated),-27.6
23,c1cnnc(N2CCCC2CNCc2cccs2)c1 (configuration not stated),55.7
24,c1cnnc(NCC2CN(Cc3ccon3)CCO2)c1 (configuration not stated),-114
25,c1ccc(N2CCOC3(CCCN(c4ncccn4)C3)C2)nc1 (configuration not stated),-101
26,COc1ccc(C2CCCN2C(=O)NCCCn2ccnc2)cc1 (configuration not stated),61.9

row,SMILES,INHIBITION [%]
1,Cc1cnn(CCC(=O)N2CCN(C(=O)C(C)C)[C@@H]3CS(=O)(=O)C[C@@H]32)c1,-87.4
2,CCn1cc(C(=O)N2CCCC(c3noc(C)n3)C2)cn1 (configuration not stated),-71.8
3,CN(CC1CCCCO1)c1nc(-c2cccnc2)nc2c1CCNC2 (configuration not stated),-14.1
4,Cc1ccccc1OCC1CCCN(C(=O)CN(C)C2CCNCC2)C1 (configuration not stated),57.5
5,CC1(C)CC(N(Cc2ccccc2)Cc2c[nH]cn2)CC(C)(C)N1,20.7
6,Cc1ccc(C(CNCc2cccn2C)N2CCOCC2)s1 (configuration not stated),-38.5
7,Cc1ccc(S(=O)(=O)N2CCC(O)(CN(C)C)C2)cc1 (configuration not stated),52
8,CN(C)CC1(O)CCCN(C(=O)CCn2cc(Cl)cn2)C1 (configuration not stated),-101
9,CS(=O)(=O)NC[C@]12COC[C@H]1CN(CC1CCC1)C2,-40
10,CN1CCN(C(=O)c2cnsn2)c2cc(F)ccc21,-79.3
11,c1cncc(COc2ccccc2CNC2CCc3ncnn3C2)c1 (configuration not stated),-137
12,Cc1ccnc(NCc2cn3nc(C)sc3n2)n1,-114
13,CN1CCNCC(Cc2cnc3ccccc3c2)C1 (configuration not stated),-67.9
14,COc1ccc(NC(=O)Cn2nc(C)c(C)cc2=O)cc1,25.5
15,NC(=O)C1CCN(c2nccc(-c3c[nH]nc3C3CCCCC3)n2)CC1,16.3
16,O=C(N1CCOCC1)N1CCC2(CC1)CN(c1ccccn1)CCO2,-99.6
17,CC(C)c1nc(N2CCC(N3CCSCC3)CC2)c2cnn(C)c2n1,-57
18,Cn1ncc2c1NC(=O)CC2c1ccccc1Br (configuration not stated),-46.4
19,COC[C@]1(O)CCN(c2cc(C3CC3)ncn2)CC1(C)C,-106
20,CC[C@H](C)[C@H](NC(=O)c1ccc(-n2cnnn2)cc1)C(=O)OC,-18.7
21,O=C(C(CNCc1cccc(O)c1)c1ccccc1)N1CCOCC1 (configuration not stated),-52.6
22,O=c1occ(CN2CCCCCC2)c(O)c1CN1CCOCC1,-36
23,Cc1nc(CCNC2CCN(Cc3ccccc3)C2)sc1C (configuration not stated),53.5
24,COc1cc(Oc2ccc(C(N)=O)cn2)ccc1CN1CCCC1,-42.6
25,CCS(=O)(=O)CCNc1nc(C2CCCC2)nc2c1cnn2C,-115
26,COCCN1C[C@@H]2CN(C(=O)CC3CC3)C[C@@H]2C1=O,53.5
